Experimental data reported in PubChem BioAssay AID720517 (National Center for Advancing Translational Sciences (NCATS), 2013).
Records with an inconclusive call do not appear. A number with no mark means an inactive call. Active and inactive are the calls of the source. Calls come from the whole dose curve; as a rule, active = well fitted activation curve with a large enough effect; inconclusive = small, poorly fitted or top-dose-only effect; inactive = flat fitted curve, though single readings scatter.

Assay: qHTS for Inhibitors of Cell Surface uPA Generation: FP59 Counterscreen for Cherry-picked Compounds; for activity (protection from FP59): 0% is about no effect
Conditions: FP59 anthrax toxin cytotoxicity counterscreen, cells; series mostly up to 115 µM; activity (protection from FP59): at the top concentration
Potency is the fitted concentration of half-maximal effect.

Row | SMILES | activity (protection from FP59) [%] | Potency
1 | Cc1cc(C)nc(NC(=O)CSc2nccc(C)n2)n1 | -1.55 | 
2 | COc1ccc(OC)c(NC(=O)C2CC2c2ccccc2)c1 (stereo not given) | -1.35 | 
3 | O=C1NCCN1C(=O)N(c1ccccc1)c1ccccc1 | -1.48 | 
4 | N#CCCN(C(=O)COC(=O)c1ccc2c(c1)NC(=O)CS2)c1ccc2c(c1)OCCO2 | -1.28 | 
5 | CCOc1ccc(NS(=O)(=O)c2ccc(C(=O)N3CCC3)cc2)cc1 | -0.726 | 
6 | CSc1nc(-c2ccccc2)nc(C(Cl)Cl)n1 | -1.15 | 
7 | CCOc1ccc(CCNC(=O)Cc2ccc(NC3=NC4CS(=O)(=O)CC4S3)cc2)cc1OCC (stereo not given) | 3.36 | 
8 | COc1ccc(CC(=O)OCC(=O)NNC(=O)c2ccccc2)cc1 | -1.53 | 
9 | O=c1[nH]c2c(s1)C(c1ccc(O)cc1)C1C3CCC(C3)C1S2 (stereo not given) | 0.364 | 
10 | CCN(C(=O)c1c(C)noc1C)c1c(N)n(Cc2ccccc2)c(=O)[nH]c1=O | -1.27 | 
11 | O=C(CNC(=O)N1CC(=O)Nc2ccccc21)Nc1cc(Cl)ccc1Cl | -1.54 | 
12 | CC(C)(C)C(=O)NCCc1nc2ccccc2n1CC(=O)c1ccc(Cl)cc1 | 0.0081 | 
13 | Cc1ccc(C23CC4CC(CC(C(=O)NN)(C4)C2)C3)cc1 | -1.25 | 
14 | CC(=O)c1ccc2c(c1)c1ccccc1n2CC(C)C | -1.24 | 
15 | C=CS(=O)(=O)c1ccc(Oc2ccc(S(=O)(=O)C=C)cc2)cc1 |  | 52.1 µM (active)
16 | O=C(NC(=O)c1ccccc1)Nc1cccc(S(=O)(=O)N2CCCCC2)c1 | -1.18 | 
17 | COc1ccc(NC(=O)/C(N=Nc2cc(S(=O)(=O)Nc3ccc(OC)cc3)ccc2OC)=C(\C)O)cc1 | -1.19 | 
18 | CCOC(=O)c1c(NC(=O)COc2ccccc2C#N)sc2c1CC(C)(C)NC2(C)C | -1.65 | 
19 | COc1ccc(-n2nnnc2SCC(=O)Nc2nnc(C)s2)cc1 | -1.43 | 
20 | Cc1cccc(C(=O)NC2CCN(CC(=O)N3CCOCC3)CC2)c1 | -1.38 | 

Row | SMILES | activity (protection from FP59) [%] | Potency
21 | Cc1ccc(C)c(N2N=C(C(=O)N(CC(C)C)c3c(N)n(Cc4ccccc4)c(=O)[nH]c3=O)CCC2=O)c1 | -1.04 | 
22 | CCCCN(C(=O)c1cnccn1)c1c(N)n(CCC)c(=O)[nH]c1=O | -1.49 | 
23 | CC(OC(=O)c1cccc(-n2cnnn2)c1)C(=O)Nc1ccc(F)c(F)c1F (stereo not given) | -1.35 | 
24 | CCC(=O)Nc1nc(-c2cc([N+](=O)[O-])cs2)cs1 | -1.47 | 
25 | COc1ccc(C(=O)NNC(=O)Cc2ccc(Cl)cc2)cc1 | -1.18 | 
26 | COc1cc(/C=N/NC(=O)c2cc(-c3ccco3)nc3ccccc23)cc(OC)c1O | -1.46 | 
27 | COc1cccc2c1Oc1ncccc1N(C(=O)CCC(=O)NCc1ccc(C)cc1)C2 | -1.2 | 
28 | O=C(O)CCc1nn2c3ccccc3n(CC(=O)O)c2nc1=O | -1.31 | 
29 | O=C1C=CC(O)(c2cc(=O)c3c(O)cc(O)cc3o2)C=C1 |  | 14.7 µM (active)
30 | CCN(c1ccc(OC)cc1)S(=O)(=O)c1ccc2c(c1)NC(=O)CS2 | -0.559 | 
31 | NC(=O)CC(NC(=O)Cc1cccc2ccccc12)c1ccc(N2CCC(Cc3ccccc3)CC2)c([N+](=O)[O-])c1 (stereo not given) | -1.17 | 
32 | O=C(CN1C(=O)CSCC1=O)NCc1ccc(F)cc1 | -1.32 | 
33 | CCOC(=O)CC(=O)CSc1nc2c(C)c(C)ccc2cc1C | 0.302 | 
34 | O=C(CCc1ccccc1)NNC(=O)c1cccc(F)c1 | -1.48 | 
35 | Cc1nc(C(=O)N2CCC(n3nccc3NC(=O)Nc3ccccc3Cl)CC2)cs1 | -1.37 | 
36 | Cc1nc([N+](=O)[O-])cn1CCCCN1C(=O)c2ccccc2C1=O | -0.917 | 
37 | COc1ccc(Cc2nnc(Nc3ccc(C)cc3)o2)cc1OC | -1.17 | 
38 | CCOc1ccc(OCC)c(NC(=O)c2ccc(CNc3c(N4CCCC4)c(=O)c3=O)cc2)c1 | -1.24 | 
39 | CN(c1ccccc1)S(=O)(=O)c1ccc(C(=O)Nc2nnc(C3CC3)o2)cc1 | -0.58 | 
40 | C[C@H](CO)N1C[C@H](C)[C@@H](CN(C)C(=O)Nc2ccccc2)Oc2c(NS(=O)(=O)c3ccccc3)cccc2C1=O | -1.23 | 
